# Inconclusive results are not listed. Active and inactive are the calls of the source. Calls follow the shape of the dose curve; as a rule, active = well fitted inhibition curve with a large enough effect; inconclusive = small, poorly fitted or top-dose-only effect; inactive = flat fitted curve, though single readings scatter.
# Molecular target: Papain (Carica papaya) (UniProt P00784)
# Assay: Confirmatory qHTS assay for inhibitors of the protease papain
# Conditions: papain Z-FR-AMC cleavage, fluorescence
# Excerpt: Principal Investigator: Sam Michael National Center for Advancing Translational Sciences, National Institutes of Health, Rockville, MD Current high-throughput screening (HTS) assay validation is often a manual process, though this can be enhanced by design-of-experiment approaches. An artificial intelligence-driven (AI/ML) assay optimization was developed as part of the NCATS A Specialized Platform for Innovative Research Exploration (ASPIRE) Initiative to accelerate preclinical drug discovery. We describe the development of an autonomous Cloud-based computational driven assay optimization system using the Kebotix adaptive optimization algorithm. […]
# PROTOCOL TABLE SEQUENCE No. (e.g., 1, 2, 3, etc.); PARAMETER (e.g., Cells, Incubation, Reagent, etc.); VALUE and DESCRIPTION. 1; Reagent; 3 uL; 4/3x Enzyme solution (working concentration of 5 nM) or 3 uL buffer 2; Compounds; 17 nL; library compounds and controls (working concentration of 169 nM - […]) 3; Time; 15 min; room temperature incubation 4; Reagent; 1 uL; 4x 2 uM Z-FR-AMC substrate 5; Centrifugation; 1000 rpm; 15 sec centrigure 6; Detection; Fluorescence Read 1; ViewLux plate reader 7; Time; 10 min; room temperature incubation 8; Detection; Fluorescence Read 2; ViewLux plate reader NOTES (numbers refer to Sequence numbers above; values are from representative experiments) 1; Dispense 3 uL of [4/3x] […]
# Sequence of Papain (Carica papaya) (P00784 whole entry, looked up): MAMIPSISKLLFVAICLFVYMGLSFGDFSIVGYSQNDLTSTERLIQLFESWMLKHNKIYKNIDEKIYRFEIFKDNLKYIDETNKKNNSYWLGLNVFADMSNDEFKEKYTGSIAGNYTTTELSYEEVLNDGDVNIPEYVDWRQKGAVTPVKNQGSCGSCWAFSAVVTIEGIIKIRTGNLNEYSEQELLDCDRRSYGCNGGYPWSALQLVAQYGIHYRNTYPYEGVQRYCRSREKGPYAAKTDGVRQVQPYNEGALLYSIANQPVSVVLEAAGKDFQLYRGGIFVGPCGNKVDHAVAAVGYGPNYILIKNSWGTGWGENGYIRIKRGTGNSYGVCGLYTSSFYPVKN
smiles,measurement,value
Cc1ccc(S(=O)(=O)N[C@@H](CCCCN)C(=O)CCl)cc1,Potency,647 nM (active)
